rCAG RNA binder: binders of r(CAG) RNA repeats, primary screen, biochemical, fluorescence. r(CAG) RNA repeat, TO-PRO-1 dye displacement fluorescence. inhibition, % at 3 µM. 1.3% of 370,000 active. AID 651821, 2012;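 active = inhibition above the plate cutoff, the mean of all test compounds on that plate plus 3 SD, cut at about 35% in these data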;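 note: higher means more dye released from RNA so lower well fluorescence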
AHR activator: AHR activators, primary screen, cell-based, luminescence, luciferase reporter, human; Aryl hydrocarbon receptor (Homo sapiens), P35869; 2.5% of 320,000 active; activation, % at 5 µM; AHR-responsive luciferase reporter cells; AID 2796, 2010; in the data active = activation above about 47%
ADAM17 inh: ADAM17 inhibitors, primary screen, biochemical, QFRET. Disintegrin and metalloproteinase domain-containing protein 17 (Homo sapiens), P78536. recombinant ADAM17, EDANS/DABCYL FRET peptide cleavage. inhibition, % at 6.95 µM. 0.83% of 370,000 active. AID 720648, 2013;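 active = inhibition above the mean of compounds lying between control limits plus 3 SD, set per campaign, cut at about 8.5% in these data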
GRIN3A LBD mod: binders of NR3A ligand-binding domain, primary screen, biophysical, differential scanning fluorimetry, uHTS; Glutamate receptor ionotropic, NMDA 3A (GRIN3A) ligand-binding domain; NR3A LBD differential scanning fluorimetry, Tm shift; 0% = protein alone, 100% = glycine-bound protein; Tm shift relative to glycine control, % at 25 µM; 2.5% of 340,000 active; AID 1259313, 2017;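 active = melting temperature shift of at least 10% of the positive control shift, at one fixed dose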
proKLK7 act: proKLK7 zymogen activators, primary screen, biochemical, fluorescence intensity. Kallikrein-7 (Homo sapiens), P49862. purified proKLK7, EDANS-DABCYL substrate fluorescence; 100% is mature enzyme control, 0% vehicle. activation, % at 7 µM. 0.9% of 370,000 active. AID 652039, 2013;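 active = activation above the mean of all tested compounds plus 3 SD, computed per campaign excluding outliers beyond control limits, cut at about 13% in these data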
ADAM10 inh: human ADAM10 inhibitors, primary screen, biochemical, QFRET, HTS. Disintegrin and metalloproteinase domain-containing protein 10 (Homo sapiens), O14672. recombinant ADAM10, EDANS/DABCYL FRET peptide cleavage, 3 h. inhibition, % at 7 µM. 0.62% of 370,000 active. AID 720582, 2013;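 active = inhibition above a per-campaign cutoff equal to the mean of compounds falling between control-based bounds plus 3 SD, cut at about 20% in these data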
Target sequence (O14672 214-748 limits assumed): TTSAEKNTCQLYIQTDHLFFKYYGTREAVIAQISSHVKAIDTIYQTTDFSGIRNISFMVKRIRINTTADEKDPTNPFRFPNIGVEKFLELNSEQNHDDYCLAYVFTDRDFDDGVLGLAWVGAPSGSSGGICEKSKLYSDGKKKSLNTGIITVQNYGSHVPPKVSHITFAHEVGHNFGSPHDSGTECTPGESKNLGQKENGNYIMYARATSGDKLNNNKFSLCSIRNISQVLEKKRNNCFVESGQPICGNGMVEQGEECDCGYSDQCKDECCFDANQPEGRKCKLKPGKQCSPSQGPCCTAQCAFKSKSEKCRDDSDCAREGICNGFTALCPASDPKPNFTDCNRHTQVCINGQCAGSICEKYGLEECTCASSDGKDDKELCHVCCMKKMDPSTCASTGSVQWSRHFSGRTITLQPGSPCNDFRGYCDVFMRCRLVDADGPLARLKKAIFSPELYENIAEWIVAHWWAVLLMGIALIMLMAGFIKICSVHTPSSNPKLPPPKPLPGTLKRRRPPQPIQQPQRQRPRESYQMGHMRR
ADAM10 confirm: human ADAM10 inhibitors, confirmation, biochemical, QFRET, triplicate; shares compounds with ADAM10 inh; ADAM10 QFRET peptide cleavage, EDANS fluorescence; inhibition, % at 6.95 µM; 1% of 2,100 active; AID 743208, 2013;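 active = inhibition above about 20% chosen separately for each screening run, limit read from the data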
ADAM17 ctr: ADAM17 inhibitors, counter-screen for ADAM10 exosite inhibitor project, biochemical, QFRET, high throughput | shares compounds with ADAM10 inh | ADAM17 QFRET peptide cleavage, EDANS fluorescence | inhibition, % at 6.95 µM | 0.5% of 2,100 active | AID 743214, 2013;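 active = mean triplicate inhibition above the solvent-only control wells' mean plus 3 SD, cut at about 12% in these data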
ADAM10 ctr: ADAM10 inhibitors, counter-screen for ADAM17 exosite inhibitor project, biochemical, FRET, human ADAM10; inhibition, % at 6.95 µM; recombinant ADAM10, EDANS/DABCYL FRET peptide cleavage, 3 h; 47% of 2,900 active; shares compounds with ADAM17 inh;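 active = mean inhibition over the triplicate runs exceeds the activity threshold set in the earlier primary screen, cut at about 20% in these data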
ADAM17 confirm: ADAM17 inhibitors, hit retest, confirmation, biochemical, QFRET peptide cleavage; shares compounds with ADAM17 inh; recombinant ADAM17, EDANS/DABCYL QFRET peptide cleavage; inhibition, % at 6.95 µM; 65% of 2,900 active;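 active = mean inhibition across replicates above the hit cutoff set in the primary screen, cut at about 8.5% in these data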
Of the large screens only hits and unclear results are named; the others gave an inactive call (follow-up assays come after a bar, where shown). Only some compounds are listed: those with a hit (about 7% of all), similar ones and a draw of the others.

COc1ccc(/C(C)=N/NC(=O)Cc2cc(=O)[nH][nH]2)cc1OC	none (no result: AHR activator, GRIN3A LBD mod)
CCn1c(NCc2ccccc2NS(=O)(=O)c2ccc(C)cc2)nc2ccccc21	ADAM17 inh 16.1, ADAM10 inh 27.4 | ADAM10 confirm inactive | ADAM17 ctr inactive | ADAM10 ctr 23.6 | ADAM17 confirm 14.9
COc1ccccc1/C=N/NC(=O)CC(=O)NCCc1ccccc1	none
CCN(CC)C(=O)CN1C(=O)C2CCCCN2C(=O)c2ccccc21 (centres undefined)	none (no result: AHR activator, GRIN3A LBD mod)
CCOC(=O)N(C)[C@H]1C[C@H]2c3cc(-c4ccccc4C)ccc3CCN2C[C@H]1[C@H](C)O	none (no result: AHR activator, GRIN3A LBD mod)
Cc1ccc2[nH]cc(C(=O)CN3CCN(C)CC3)c2c1	none
CCOc1cc(/C=N\NC(=O)c2ccc(C)nc2)cc([N+](=O)[O-])c1O	none
CCOC(=O)c1ccc(NC(=O)COC(=O)c2cccc(Oc3ccccc3)c2)cc1	ADAM17 inh 12.7, ADAM10 inh 28.1 | ADAM10 confirm inactive | ADAM17 ctr inactive | ADAM10 ctr 26.9 | ADAM17 confirm 14.3
Cc1ccc(C)c(OCCC(=O)OCC(=O)Nc2cc(S(=O)(=O)N3CCCCC3)ccc2C)c1	ADAM17 inh 11, ADAM10 inh 25 | ADAM10 confirm inactive | ADAM17 ctr inactive | ADAM10 ctr 45 | ADAM17 confirm 21
OC(CNCC(c1ccc(Cl)cc1Cl)c1c[nH]c2ccccc12)c1ccccc1 (centres undefined)	ADAM17 inh 12, GRIN3A LBD mod 24, ADAM10 inh 26 | ADAM10 confirm inactive | ADAM17 ctr inactive | ADAM10 ctr 37 | ADAM17 confirm 17
Cc1cccc(C(O)c2ncc(-c3cccc(C(F)(F)F)c3)[nH]2)c1C (centres undefined)	ADAM17 inh 15, ADAM10 inh 22 (no result: AHR activator, GRIN3A LBD mod) | ADAM10 confirm inactive | ADAM17 ctr inactive | ADAM10 ctr inactive | ADAM17 confirm inactive
COc1cccc2[nH]c3c(N4CCc5ccccc5C4)ncnc3c12	none (no result: rCAG RNA binder, ADAM17 inh, proKLK7 act, ADAM10 inh)
Cc1ccc(S(=O)(=O)N(C)C[C@@H]2OCc3ccccc3-c3c(n(C)c4ccccc34)C(=O)N([C@H](C)CO)C[C@@H]2C)cc1	ADAM17 inh 12.0, ADAM10 inh 26.7 (no result: AHR activator, GRIN3A LBD mod) | ADAM10 confirm inactive | ADAM17 ctr inactive | ADAM10 ctr 38.5 | ADAM17 confirm 20.8
Cc1cc(C(O)c2ncc(-c3ccc(Oc4ccccc4)cc3)[nH]2)ccc1F (centres undefined)	ADAM17 inh 13.0, ADAM10 inh 20.9 (no result: AHR activator, GRIN3A LBD mod) | ADAM10 confirm inactive | ADAM17 ctr inactive | ADAM10 ctr 37.5 | ADAM17 confirm 15.5
Cc1cccc(-n2ncc3c(NCc4cccs4)ncnc32)c1	ADAM17 inh 12, ADAM10 inh 23 | ADAM10 confirm inactive | ADAM17 ctr inactive | ADAM10 ctr inactive | ADAM17 confirm 9.6
